Shown are actives, neighbours in structure and some others; about 3.5% of the full set was active somewhere.
TEAD-YAP block: TEAD-YAP interaction inhibition, primary screen, TEAD-YAP interaction inhibitor project, luminescence, HEK-TIYL cells. TEAD-Gal4/YAP UAS-luciferase luminescence. inhibition, % at 9.12 µM. 640,000 tested, 1.4% active. AID 1259422, 2018; in the data active = inhibition above about 32%;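 note: 0% = median of test compound wells and 100% = reference inhibitor wells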
FBW7 act: FBW7 E3 ligase activators, primary screen, biochemical, AlphaScreen, human; AlphaScreen FBW7–phospho-cyclin E peptide binding, activator screen; normalized activity (activation), % at 26.1 µM; 650,000 tested, 0.13% active; in the data active = normalized activity above about 1.9%;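 note: purified mutant Fbw7 with reduced substrate affinity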
MITF inh: MITF inhibitors, primary screen, biochemical, AlphaScreen, human; inhibition, % at 2.6 µM; Microphthalmia-associated transcription factor (Homo sapiens), O75030; 650,000 tested, 0.91% active; AlphaScreen MITF homodimerization, bead proximity signal; in the data active = inhibition above about 50%;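 note: 0% = vehicle wells with protein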
GPR151 ag: activators of human GPR151, primary screen, cell-based, PathHunter beta-arrestin, luminescence. PathHunter beta-arrestin GPR151 cells. activation, % at 11.2 µM. 650,000 tested, 1% active. AID 1508602, 2020; in the data active = activation above about 4.9%;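 note: 0% = median of compound wells and 100% = cells with positive control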
MITF inh conf: MITF inhibitors, retest of hits, confirmation, biochemical, AlphaScreen, triplicate | 4,700 tested, 16% active | shares compounds with MITF inh | AID 1259372, 2018 | inhibition, % at 2.6 µM | AlphaScreen MITF homodimerization, biotin/His-MITF beads;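 active = inhibition above a cutoff derived from the DMSO control wells, cut at about 28% in these data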;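 note: 0% = MITF dimer wells with DMSO only; inhibitors lower the bead chemiluminescence by keeping MITF from dimerizing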
AS interf DR: AlphaScreen optical interference compounds, dose response, counter-screen, biochemical, HTS. shares compounds with MITF inh. AlphaScreen optical interference counterscreen, cell-free. IC50, µM. 480 tested, 6% active; call rule not given here
AS interf ctr: AlphaScreen optical interference compounds, counter-screen for MITF inhibitor project, biochemical, triplicate | shares compounds with MITF inh | LysRS AlphaScreen counterscreen, signal interference | inhibition, % at 2.6 µM | 4,700 tested, 7.6% active;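 active = inhibition above a cutoff derived from the DMSO control wells, cut at about 30% in these data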
Numbers without * were called inactive; . = not tested or not shown.

SMILES	TEAD-YAP block	FBW7 act	MITF inh	GPR151 ag	MITF inh conf	AS interf ctr	others
Cc1ccc(/C=C/C(=O)Nc2ccccc2Cl)o1	-44	0	52*	-1	24	26
O=C(CC1S/C(=N/N=C2\CSC(=O)N2)NC1=O)Nc1ccc(F)cc1 (stereo unspecified)	0	0	61*	1	49*	99*
CNC(=S)NNC(=O)c1ccc(O)cc1	-2	0	-2	-1	.	.
COc1ccc(-c2cnc3ccc(NC4CCOCC4)nn23)cc1OC	2	0	-9	1	.	.
O=C(CCCOc1ccccc1)Nc1ccc(S(=O)(=O)Nc2ncccn2)cc1	-6	0	0	-2	.	.
CCOc1ccccc1CN(CCc1ccc2c(c1)OCO2)Cc1ccccn1	-8	0	84*	-2	4	24
O=[N+]([O-])c1ccccc1CN1CCN(C2CCCC2)CC1	1	0	73*	-1	9	2
COc1cc(OC)c(OC)cc1CN1CCN(Cc2ccccn2)CC1	-8	0	71*	-2	9	16
Nc1cc(Oc2ccc(O)c(N)c2)ccc1O	0	-1	111*	3	117*	78*
COc1ccc(C(=O)OCC2CC(c3ccccc3)=NO2)cc1OC (stereo unspecified)	-7	0	-1	0	.	.
Brc1c(OCCn2ccnc2)ccc2ccccc12	17	0	57*	2	-9	18
O=C(N1CCCCCC1)C1(S(=O)(=O)c2ccc(Cl)cc2)CC1	11	0	62*	1	3	-1
Cc1cc(NC(=O)CNCC2CCCO2)no1 (stereo unspecified)	8	0	54*	0	-2	7
CC(C)(C)NC(=O)COC(=O)C1=NN(c2ccccc2)C(=O)CC1	5	0	-2	2	.	.
NC(=O)Cn1nnc(-c2ccccc2NC(=O)C2CCCCC2)n1	2	0	84*	-1	12	11
CCCCC[C@H](O)/C=C/[C@H]1C(=O)C[C@H](O)[C@@H]1CCCCCCCO	.	.	4	0	.	.
O=C1CC(NCC(O)c2ccccc2)C(=O)N1c1ccc(Br)cc1 (stereo unspecified)	2	0	2	-1	.	.
Cc1ccc(NC(=O)CN2CCC(Cn3cnc4ccccc43)CC2)cc1Cl	-5	0	70*	0	12	13
CCSC1=NCCN1S(=O)(=O)c1ccc([N+](=O)[O-])cc1	-1	0	-2	0	.	.
O=C1NC(=O)C(CCCc2ccccc2)(C2CCN(C(=O)Cc3cccc(F)c3)CC2)N1 (stereo unspecified)	0	0	51*	-1	4	-2
COc1cccc2c1OC1(C)CC2NC(=O)N1c1cccc(C(=O)NCc2ccco2)c1 (stereo unspecified)	14	0	-3	5	.	.
Cc1ccccc1-n1nc2c(c1NC(=O)c1ccccc1)CSC2	8	0	2	2	.	.
CCOc1ccccc1CN1CCC(N2CCOCC2)CC1	-6	0	50	-1	.	.
Cc1ccc2occ(/C=C/C(=O)c3ccc(O)cc3)c(=O)c2c1	-11	0	-10	3	.	.
COc1ccc(N(CC(=O)N2CCCCC2)S(=O)(=O)c2ccc(C)cc2)cc1	3	0	-3	2	.	.
O=C(CN1CCC(N2CCCCC2)CC1)c1ccc2c(c1)OCCO2	-6	0	58*	3	11	16
CCOC(=O)N1CCN(Cc2ccc3c(c2)CN(C(=O)C2CNC(=O)C2)CCO3)CC1 (stereo unspecified)	1	0	61*	2	17	14
C=CCN(CC=C)C(=O)C1CCN(Cc2cc(Br)c(O)c(OC)c2)CC1	-4	1	69*	0	-13	-4
CC1CN(CCOc2cccc3ccccc23)CC(C)O1 (stereo unspecified)	0	0	58*	-1	10	6
Oc1ccc2c(c1)C1CCCC1(N1CCOCC1)O2 (stereo unspecified)	8	0	70*	1	73*	-2	AS interf DR=>6.5

Bioassay records deposited in PubChem by The Scripps Research Institute Molecular Screening Center.
